Data reported in PubChem BioAssay AID1159580 (chemical genetic matrix, 2015).
Out of some 5,500 compounds screened, about 2,000 (36%) were called active. Roughly 18% stayed inconclusive and do not appear here. Rule as the data show it: active = normalized growth mostly below about 0.91 (no sharp cut-off); inconclusive = no clear call, values can overlap the other calls; inactive = mostly above about 0.92. This is one part of the list.

Experiment: chemical genetic growth profiling, strain panel (AID 1159580);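 also: tested at 20 µM; growth read once vehicle control cultures reached saturation at 30 °C; 1 = growth at the plate median or of vehicle wells; lower values mean less growth of the strain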
Settings: growth OD

Measured: normalized growth

COc1cc(C/C=C/c2ccccc2)c(OC)cc1O
active: S. cerevisiae deletion strains, locus YLR371W, strain rom2, hits give low values 0.849 | S. cerevisiae deletion strains, locus YNL071W, strain lat1, hits give low values 0.866 | S. cerevisiae deletion strains, locus YNL250W, strain rad50, hits give low values 0.898 | S. cerevisiae deletion strains, locus YPL106C, strain sse1, hits give low values 0.847 | S. cerevisiae deletion strains, locus YPR141C, strain kar3, hits give low values 0.914
inactive: S. cerevisiae deletion strains, locus YJR066W, strain TOR1, hits give low values 0.989 | S. cerevisiae deletion strains, locus YJR075W, strain HOC1, hits give low values 0.935 | S. cerevisiae deletion strains, locus YKL009W, strain mrt4, hits give low values 1.01 | S. cerevisiae deletion strains, locus YKL068W, hits give low values 0.954 | S. cerevisiae deletion strains, locus YKL085W, strain MDH1 (second series), hits give low values 0.965 | S. cerevisiae deletion strains, locus YKL085W, strain MDH1, hits give low values 0.965 | S. cerevisiae deletion strains, locus YKL160W, strain elf1, hits give low values 0.95 | S. cerevisiae deletion strains, locus YKR001C, strain vps1, hits give low values 0.969 | S. cerevisiae deletion strains, locus YKR026C, strain gcn3, hits give low values 0.956 | S. cerevisiae deletion strains, locus YKR091W, strain srl3, hits give low values 0.954 | S. cerevisiae deletion strains, locus YLL001W, strain dnm1, hits give low values 0.926 | S. cerevisiae deletion strains, locus YLL026W, hits give low values 0.962 | S. cerevisiae deletion strains, locus YLL041C, strain sdh2, hits give low values 0.949 | S. cerevisiae deletion strains, locus YLR027C, strain aat2, hits give low values 0.942 | S. cerevisiae deletion strains, locus YLR039C, strain RIC1, hits give low values 0.91 | S. cerevisiae deletion strains, locus YLR058C, strain SHM2, hits give low values 0.987 | S. cerevisiae deletion strains, locus YLR102C, strain apc9, hits give low values 0.964 | S. cerevisiae deletion strains, locus YLR113W, strain HOG1, hits give low values 1.01 | S. cerevisiae deletion strains, locus YLR221C, strain rsa3, hits give low values 1 | S. cerevisiae deletion strains, locus YLR258W, strain gsy2, hits give low values 0.943 | S. cerevisiae deletion strains, locus YLR262C, strain YPT6 (second series), hits give low values 0.95 | S. cerevisiae deletion strains, locus YLR262C, strain YPT6, hits give low values 0.967 | S. cerevisiae deletion strains, locus YLR268W, strain sec22, hits give low values 1 | S. cerevisiae deletion strains, locus YLR320W, strain mms22, hits give low values 0.982 | S. cerevisiae deletion strains, locus YLR330W, strain CHS5, hits give low values 0.964 | S. cerevisiae deletion strains, locus YLR342W, strain FKS1 (second series), hits give low values 1.05 | S. cerevisiae deletion strains, locus YLR342W, strain FKS1, hits give low values 0.949 | S. cerevisiae deletion strains, locus YLR357W, strain rsc2, hits give low values 0.883 | S. cerevisiae deletion strains, locus YLR370C, strain arc18, hits give low values 0.965 | S. cerevisiae deletion strains, locus YLR384C, strain iki3, hits give low values 0.98 | S. cerevisiae deletion strains, locus YLR418C, strain cdc73, hits give low values 0.883 | S. cerevisiae deletion strains, locus YML016C, strain PPZ1, hits give low values 0.963 | S. cerevisiae deletion strains, locus YML032C, strain rad52, hits give low values 1.02 | S. cerevisiae deletion strains, locus YML120C, strain ndi1, hits give low values 0.922 | S. cerevisiae deletion strains, locus YML124C, strain tub3, hits give low values 0.941 | S. cerevisiae deletion strains, locus YMR058W, strain fet3, hits give low values 0.923 | S. cerevisiae deletion strains, locus YMR078C, strain ctf18, hits give low values 0.956 | S. cerevisiae deletion strains, locus YMR125W, strain sto1, hits give low values 0.898 | S. cerevisiae deletion strains, locus YMR129W, hits give low values 0.96 | S. cerevisiae deletion strains, locus YMR205C, strain PFK2, hits give low values 0.914 | S. cerevisiae deletion strains, locus YMR223W, strain ubp8, hits give low values 0.983 | S. cerevisiae deletion strains, locus YMR231W, strain pep5, hits give low values 0.978 | S. cerevisiae deletion strains, locus YMR307W, strain GAS1, hits give low values 1.04 | S. cerevisiae deletion strains, locus YNL067W, strain RPL9B, hits give low values 0.966 | S. cerevisiae deletion strains, locus YNL128W, strain TEP1, hits give low values 0.944 | S. cerevisiae deletion strains, locus YNL183C, strain NPR1, hits give low values 1 | S. cerevisiae deletion strains, locus YNL209W, strain ssb2, hits give low values 0.97 | S. cerevisiae deletion strains, locus YNL233W, strain BNI4, hits give low values 0.945 | S. cerevisiae deletion strains, locus YNL248C, strain rpa49, hits give low values 0.95 | S. cerevisiae deletion strains, locus YNL271C, strain bni1, hits give low values 0.926 | S. cerevisiae deletion strains, locus YNL298W, strain CLA4, hits give low values 0.986 | S. cerevisiae deletion strains, locus YNL307C, strain MCK1, hits give low values 0.955 | S. cerevisiae deletion strains, locus YNL322C, strain KRE1 (second series), hits give low values 0.969 | S. cerevisiae deletion strains, locus YNL322C, strain KRE1, hits give low values 0.962 | S. cerevisiae deletion strains, locus YNR049C, strain mso1, hits give low values 0.962 | S. cerevisiae deletion strains, locus YNR052C, strain pop2, hits give low values 0.969 | S. cerevisiae deletion strains, locus YOL006C, strain TOP1, hits give low values 1.23 | S. cerevisiae deletion strains, locus YOL012C, strain htz1 0.65 | S. cerevisiae deletion strains, locus YOL147C, strain pex11, hits give low values 0.963 | S. cerevisiae deletion strains, locus YOR001W, strain rrp6, hits give low values 0.982 | S. cerevisiae deletion strains, locus YOR061W, strain CKA2, hits give low values 0.965 | S. cerevisiae deletion strains, locus YOR069W, strain VPS5, hits give low values 0.955 | S. cerevisiae deletion strains, locus YOR070C, strain gyp1, hits give low values 0.981 | S. cerevisiae deletion strains, locus YOR080W, strain dia2, hits give low values 0.959 | S. cerevisiae deletion strains, locus YOR083W, strain WHI5, hits give low values 0.934 | S. cerevisiae deletion strains, locus YOR106W, strain vam3, hits give low values 0.882 | S. cerevisiae deletion strains, locus YOR136W, strain idh2, hits give low values 0.963 | S. cerevisiae deletion strains, locus YOR144C, strain elg1, hits give low values 0.971 | S. cerevisiae deletion strains, locus YOR184W, strain ser1, hits give low values 1.08 | S. cerevisiae deletion strains, locus YOR231W, strain MKK1, hits give low values 1.07 | S. cerevisiae deletion strains, locus YOR265W, strain rbl2, hits give low values 0.955 | S. cerevisiae deletion strains, locus YOR270C, strain vph1, hits give low values 0.924 | S. cerevisiae deletion strains, locus YOR290C, strain snf2, hits give low values 0.902 | S. cerevisiae deletion strains, locus YOR316C, strain cot1, hits give low values 0.95 | S. cerevisiae deletion strains, locus YPL051W, strain arl3, hits give low values 0.937 | S. cerevisiae deletion strains, locus YPL055C, strain LGE1, hits give low values 1.01 | S. cerevisiae deletion strains, locus YPL078C, strain atp4, hits give low values 0.916 | S. cerevisiae deletion strains, locus YPL240C, strain hsp82, hits give low values 0.963 | S. cerevisiae deletion strains, locus YPL256C, strain CLN2, hits give low values 1.03 | S. cerevisiae deletion strains, locus YPR119W, strain clb2, hits give low values 0.946 | S. cerevisiae deletion strains, locus YPR163C, strain tif3, hits give low values 0.98 | S. cerevisiae deletion strains, locus YPR167C, strain met16, hits give low values 0.959 | S. cerevisiae deletion strains, strain wtn01, hits give low values 1.02 | S. cerevisiae strains, strain wild type, hits give low values 0.98
